Reference: PubChem BioAssay (NCATS)
Results filed as inconclusive are left out. A call without a number means that no potency is given here. Values without a mark were called inactive. Activity calls are given as the source filed them. Unless noted, the call rests on the fitted dose curve; in most records, active means well fitted curve in the direction sought with a large enough effect; inconclusive means small, poorly fitted or top-dose-only effect, or another doubt; inactive means no such curve, though single readings can be large; an effect the other way counts as inactive or inconclusive.

Tests used:
[1] = qHTS for Inhibitors of Plasmodium falciparum (DD2) proliferation (AID 504314);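 further: parasite DNA measured by SYBR Green fluorescence after red cell lysis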; details: P. falciparum Dd2 in erythrocytes, SYBR Green growth, 72 h; series mostly up to 6.11 µM
How it was run: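 SYBR Green DNA-fluorescence growth assay: infected RBCs at 0.3% parasitemia, 2.5% hematocrit, 72 h compound exposure, 37C, 5% CO2; overnight lysis with dye at RT; normalized to 0.29 uM artemisinin and vehicle.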

[2] = qHTS for Inhibitors of Plasmodium falciparum (CP250) proliferation (AID 504320); details: P. falciparum CP250 in erythrocytes, SYBR Green DNA, 72 h; series mostly up to 6.7 µM
How it was run: (§1)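 Parasite growth measured as SYBR Green DNA fluorescence (ex 485, em 535 nm) after overnight lysis following 72 h culture at 37 °C, 0.3% parasitemia, 2.5% hematocrit. Values normalized against DMSO and 0.29 uM artemisinin controls, with plate-stack correction.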

[3] = target: Atrial natriuretic peptide receptor 1 (Homo sapiens) (UniProt P16066); experiment: Natriuretic polypeptide receptor (hNpr1) antagonism - Pilot CMLD screen (AID 1347052; calls by dose curve;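 further: cGMP level read as GloSensor luciferase luminescence after agonist stimulation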; further: potency means the concentration at half of the fitted maximal effect); details: HEK293 hNpr1 GloSensor cGMP luminescence, ANP-stimulated; series mostly up to 9.22 µM
[4] = qHTS for Inhibitors of Plasmodium falciparum (GB4) proliferation (AID 504315); further: nearly all actives have a fitted effect of over 50% in size; further: potency means the concentration at half of the fitted maximal effect; details: P. falciparum GB4 in erythrocytes, SYBR Green DNA, 72 h; series mostly up to 6.7 µM
How it was run: as §1

[5] = qHTS for Inhibitors of Plasmodium falciparum (7G8) proliferation (AID 504316); further: nearly all actives have a fitted effect of over 65% in size; further: potency means the concentration at half of the fitted maximal effect; details: P. falciparum 7G8 in erythrocytes, SYBR Green DNA, 72 h; series mostly up to 6.7 µM
How it was run: as §1

[6] = qHTS for Inhibitors of Plasmodium falciparum (HB3) proliferation (AID 504318); further: nearly all actives have a fitted effect of over 60% in size; further: potency means the concentration at half of the fitted maximal effect; details: P. falciparum HB3 in erythrocytes, SYBR Green DNA, 72 h; series mostly up to 7.21 µM
How it was run: as §1

Chain of Atrial natriuretic peptide receptor 1 (Homo sapiens) (P16066 whole entry, looked up): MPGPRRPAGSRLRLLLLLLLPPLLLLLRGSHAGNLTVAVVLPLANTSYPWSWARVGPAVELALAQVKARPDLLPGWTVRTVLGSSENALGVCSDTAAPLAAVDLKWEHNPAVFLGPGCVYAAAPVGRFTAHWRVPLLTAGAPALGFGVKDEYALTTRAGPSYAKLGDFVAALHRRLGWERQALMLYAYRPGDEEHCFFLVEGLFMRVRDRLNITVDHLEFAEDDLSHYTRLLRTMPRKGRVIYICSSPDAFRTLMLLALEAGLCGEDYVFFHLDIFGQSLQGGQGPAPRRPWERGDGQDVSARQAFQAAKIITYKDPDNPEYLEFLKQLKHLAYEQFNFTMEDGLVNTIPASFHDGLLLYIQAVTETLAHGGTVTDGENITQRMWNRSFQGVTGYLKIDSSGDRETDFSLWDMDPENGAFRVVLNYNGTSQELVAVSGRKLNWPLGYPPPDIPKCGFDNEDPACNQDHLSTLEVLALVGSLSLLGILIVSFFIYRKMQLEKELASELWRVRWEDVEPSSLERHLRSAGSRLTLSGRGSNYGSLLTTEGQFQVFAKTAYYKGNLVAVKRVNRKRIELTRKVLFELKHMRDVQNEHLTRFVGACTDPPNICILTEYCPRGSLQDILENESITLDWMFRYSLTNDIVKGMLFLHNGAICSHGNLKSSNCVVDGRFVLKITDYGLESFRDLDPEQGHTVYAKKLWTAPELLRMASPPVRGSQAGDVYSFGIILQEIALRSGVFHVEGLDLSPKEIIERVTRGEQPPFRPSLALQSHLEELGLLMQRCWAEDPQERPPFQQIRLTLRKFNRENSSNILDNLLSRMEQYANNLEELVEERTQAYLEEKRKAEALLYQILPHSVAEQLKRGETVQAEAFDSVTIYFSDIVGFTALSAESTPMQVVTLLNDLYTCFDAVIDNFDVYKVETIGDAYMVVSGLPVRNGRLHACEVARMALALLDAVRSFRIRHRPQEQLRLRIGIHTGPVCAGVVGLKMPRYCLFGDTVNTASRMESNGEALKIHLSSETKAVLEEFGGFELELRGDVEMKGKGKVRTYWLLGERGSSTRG

Row | Compound | Potency [1] | Potency [2] | Potency [3] | Potency [4] | Potency [5] | Potency [6] | activity, negative = inhibition [1]
1 | COc1ccc2c(c1)[C@@]1(OCCC=C[C@@H]1C)C(=O)N2CC=C(C)CCC=C(C)C | inactive | inactive | inactive | – | – | – | –
2 | CCCNC(=O)OC[C@H]1O[C@H](CCON=C(C)CCN2CCCc3nc(C)c(C)cc32)C=C[C@H]1Oc1ccc(OC)cc1 | – | – | inactive | 1900 nM (active) | 1350 nM (active) | 1690 nM (active) | –
3 | CCOC(=O)OC[C@H]1O[C@H](C#Cc2ccc(C(C)(C)C)cc2)C=C[C@H]1OC(=O)OCC | – | – | inactive | 1690 nM (active) | 2130 nM (active) | – | –
4 | C=CC1=C2C=C(C3CC3)N(c3ccc(OC)cc3)C=C2C(=O)C(C)(OC(=O)c2ccco2)C1=O (centres undefined) | – | inactive | inactive | – | – | – | 0.839% [at 1.12 µM]
5 | CCCCCCCC1=Cc2ccccc2C(C(C(=O)OC)C(=O)OC)N1C(=O)OC (centres undefined) | inactive | inactive | inactive | – | – | – | –
6 | COC(=O)c1nnc(SC)nc1C(=O)OC | – | inactive | inactive | inactive | inactive | inactive | –
7 | CC(=O)OC[C@H]1O[C@H](CC=NO[C@H](C)CN2CCCCc3nc(C)c(C)cc32)C=C[C@@H]1OC(C)=O | – | – | inactive | inactive | inactive | inactive | –
8 | C[C@@H]1C[C@](C)(C(=O)c2ccco2)C=C1c1ccco1 | – | inactive | inactive | inactive | inactive | inactive | –
9 | C=CCOC(=O)N[C@@H](Cc1ccccc1)C(C(=O)OC)=C(C)NCc1ccccc1 | – | inactive | inactive | inactive | inactive | inactive | –
10 | C=CCOC(=O)N[C@H](C(C(=O)OC)=C(C)NCc1ccccc1)c1ccc2c(c1)OCO2 | – | inactive | inactive | inactive | inactive | inactive | –
11 | CC(C)=CCN1C(=O)[C@]2(OCCC=C[C@H]2C)c2c(Br)cccc21 | – | inactive | inactive | inactive | inactive | inactive | –
12 | O=C1C2=C(C(=O)c3ccccc31)[C@H]1O[C@](CCCCN3C(=O)c4ccccc4C3=O)(Cc3ccccc31)O2 | – | inactive | inactive | 1690 nM (active) | 1690 nM (active) | 1690 nM (active) | –
13 | COc1cccc(CO[C@H]2C=C[C@@H](c3ccccc3)O[C@H]2CBr)c1 | – | inactive | inactive | inactive | inactive | inactive | –
14 | C=C(C)C(O)C=Cc1ccc(C(F)(F)F)cc1 (centres undefined) | – | inactive | 5310 nM (active) | inactive | inactive | inactive | –
15 | CCCC[C@]12Cc3cc(OC)c(OC)cc3[C@H](O1)C1=C(CC3(CCCCC3)OC1=O)O2 | – | inactive | inactive | inactive | inactive | inactive | –
16 | COC(=O)CCC(=O)OC1(C)C(=O)C=C2C=C(C3CC3)N(Cc3ccc4c(c3)OCO4)C=C2C1=O (centres undefined) | – | inactive | inactive | inactive | inactive | inactive | –
17 | CC(C)CON=C1C[C@@H](O)[C@@H](O)[C@@H]2[C@H]3C(=O)N(Cc4ccc5c(c4)OCO5)C(=O)[C@@H]3CC[C@H]12 | – | inactive | inactive | inactive | inactive | inactive | –
18 | C#CCCCON=C1C[C@@H](O)[C@H](O)[C@H]2[C@@H]3C(=O)N(c4ccc(F)cc4F)C(=O)[C@@H]3CC[C@H]12 | – | inactive | inactive | inactive | inactive | inactive | –
19 | COc1ccc(NC(=O)N2CCc3nc(-c4ccccc4)c4c(c3C2)CO[C@@H](C)C4)cc1 | – | inactive | inactive | inactive | inactive | inactive | –
20 | COc1ccc(C=CC2=C[C@]3(C)C[C@]2(C)[C@H](c2ccc(OC)cc2)CC3=O)cc1 | – | – | inactive | 1690 nM (active) | 1510 nM (active) | 1510 nM (active) | –
21 | C=CC[C@@H]1C=C[C@H](ON=C(C)CCN2CCCc3nc(C)c(C)cc32)[C@H](CO)O1 | – | – | inactive | 1900 nM (active) | 75.7 nM (active) | 2510 nM (active) | –
22 | CCN1C(=NCC(C)C)N[C@H](c2ccccc2)[C@H](C(=O)OC)[C@H]1C | – | inactive | inactive | inactive | inactive | inactive | –
23 | CC#CCN1C(=O)NC(c2ccccc2)C(C(=O)OC)=C1C (centres undefined) | – | inactive | inactive | inactive | inactive | inactive | –
24 | COc1ccc(-c2nc(-c3ccccc3)oc2NC2CCCCC2)cc1 | – | – | inactive | inactive | inactive | inactive | –
25 | Cc1ccc(S(=O)(=O)NC(CCc2ccccc2)CC(=O)C(C)(C)C)cc1 (centres undefined) | – | inactive | inactive | inactive | inactive | inactive | –

Row | Compound | Potency [1] | Potency [2] | Potency [3] | Potency [4] | Potency [5] | Potency [6] | activity, negative = inhibition [1]
26 | COC(=O)c1nnc(N[C@@H](Cc2c[nH]c3ccccc23)C(=O)OC)nc1C(=O)OC | – | – | inactive | inactive | inactive | inactive | –
27 | COC(=O)C1=C(C(=O)OC)[C@@H]2N(Cc3ccccc3)c3ccccc3[C@@]23C[C@@H](C(=O)OC)N(C(=O)c2cccs2)C3=N1 | – | – | inactive | inactive | inactive | inactive | –
28 | COC(=O)CC=C[C@@H](C)[C@@H](C=NOC[C@@H](O)COCc1ccco1)OC | – | inactive | inactive | inactive | inactive | inactive | –
29 | COCCN1C(=O)NC(CCc2ccccc2)C(C(=O)OC)=C1C (centres undefined) | – | inactive | inactive | inactive | inactive | inactive | –
30 | CC(C)(C)c1nc(-c2ccccc2)oc1Nc1ccc2ccccc2c1 | – | – | inactive | 1900 nM (active) | 1510 nM (active) | 2940 nM (active) | –
31 | CCN1C(=NCCCOC(C)C)NC(c2ccccc2)C(C(=O)OC)=C1C (centres undefined) | – | inactive | inactive | inactive | inactive | inactive | –
32 | CCc1cc2c(nc1CC)CCN(CCC(C)=NOC[C@@H](O)[C@H]1O[C@@H]3OC(C)(C)O[C@H]3[C@@H]1O)C2 | – | inactive | inactive | inactive | 1690 nM (active) | 2940 nM (active) | –
33 | COC(=O)CC=C1c2ccccc2OC[C@@H](OC)[C@H]1C | – | inactive | inactive | inactive | inactive | inactive | –
34 | CC(=O)OC[C@H]1O[C@H](c2cc(C)cc(C)c2)C=C[C@H]1OC(C)=O | – | inactive | inactive | inactive | inactive | inactive | –
35 | CCCCC1=CC2=C(c3ccco3)C(=O)C(C)(OC(=O)c3ccc(OC)cc3)C(=O)C2=CN1Cc1ccccc1 (centres undefined) | – | inactive | inactive | inactive | inactive | inactive | –
36 | COc1cccc(CO[C@H]2C=C[C@@H](c3ccccc3)O[C@H]2CN=[N+]=[N-])c1 | – | inactive | inactive | inactive | inactive | inactive | –
37 | CC1(OC(=O)C2CCCC2)C(=O)C=C2C=C(c3ccsc3)N(CCN3CCOCC3)C=C2C1=O (centres undefined) | – | inactive | inactive | inactive | inactive | inactive | –
38 | COC(=O)C1=C(C(=O)OC)[C@@H]2N(C)c3ccc(OC)cc3[C@@]23C[C@@H](C(=O)OC)N(C(=O)c2ccco2)C3=N1 | – | inactive | inactive | inactive | inactive | inactive | –
39 | C=CC1=C2C=C(C3CC3)N(CC3CC3)C=C2C(=O)C(C)(OC(=O)c2ccco2)C1=O (centres undefined) | – | inactive | inactive | inactive | inactive | inactive | –
40 | COC1=CC2C(=O)C(C(c3ccccc3)C2C)C1(C)O (centres undefined) | – | inactive | inactive | inactive | inactive | inactive | –
41 | C=C(CCN1C=C(C(C)=O)C(c2ccccc2)NC1=O)c1ccccc1 (centres undefined) | – | inactive | inactive | inactive | inactive | inactive | –
42 | C=C1CN2C(=NC(c3ccccc3)C(C(=O)OC)=C2C)O1 (centres undefined) | – | inactive | inactive | inactive | inactive | inactive | –
43 | COc1cc(C(CC2=CCCCC2)NC(=O)C(F)(F)F)cc(OC)c1OC (centres undefined) | – | inactive | inactive | inactive | inactive | inactive | –
44 | CCOC(=O)NN=C1C[C@@H](O)[C@@H](O)[C@@H]2[C@H]3C(=O)N(Cc4ccc5c(c4)OCO5)C(=O)[C@@H]3CC[C@@H]12 | – | inactive | inactive | inactive | inactive | inactive | –
45 | CC(C)C(=O)N[C@H]1CCCN1C(=O)C=Cc1ccccc1 | – | inactive | inactive | inactive | inactive | inactive | –
46 | COC(=O)C1(C)C=C(Nc2ccc(OC)cc2)C(=O)N1c1ccc(OC)cc1 (centres undefined) | – | inactive | inactive | inactive | inactive | inactive | –
47 | C[C@H]1[C@H](N=[N+]=[N-])[C@H](O)CCO[C@@H]1c1ccccc1 | – | inactive | inactive | inactive | inactive | inactive | –
48 | CCN1C(=NCc2cccc(C(F)(F)F)c2)NC(c2cccs2)C(C(=O)OC)=C1C (centres undefined) | – | inactive | inactive | inactive | inactive | inactive | –
49 | CCN1C(=O)N[C@@H](CCc2ccccc2)[C@H](C(C)=O)[C@H]1C | – | inactive | inactive | inactive | inactive | inactive | –
